SRC2 TRFRET art = flags TR-FRET format artefacts in PPARgamma SRC-2 recruitment agonist screen. TR-FRET artefact counter-screen; hits give high values. TR-FRET ratio at 8 µM. hit rate 0.4% among 200,000; in the data active means TR-FRET ratio above about 2000
SRC3 TRFRET art = counter-screen for PPARgamma SRC-3 recruitment agonists: TR-FRET artefact; hit rate 0.39% among 99,000; PPARgamma/SRC-3 format; hits give high values; AID 1048; TR-FRET ratio at 8 µM; in the data active means TR-FRET ratio above about 2000
PPARg SRC-3 ag = PPARgamma-driven SRC-3 recruitment agonism. hit rate 0.26% among 200,000. biochemical PPARgamma/SRC-3 coactivator recruitment assay. activation, % at 8 µM. P37231. AID 731; in the data active means activation above about 23%
PPARg SRC-2 ag = agonists of SRC-2 recruitment by human PPARgamma. PPARgamma LBD-SRC-2 recruitment, biochemical. hit rate 0.34% among 200,000. activation, % at 8 µM. AID 1032
PPARg SRC-1 ag = PPARgamma-driven SRC-1 recruitment agonism | P37231 | PPARgamma-SRC-1 coactivator recruitment biochemical assay | activation, % at 8 µM | hit rate 0.41% among 200,000; in the data active means activation above about 19%
SRC1 TRFRET art = counter-screen for PPARgamma SRC-1 recruitment agonists: TR-FRET artefact; TR-FRET detection artefact counter-screen, emission ratio; hits give high values; TR-FRET ratio at 8 µM; hit rate 0.34% among 99,000; AID 1051; in the data active means TR-FRET ratio above about 2300
PPARg SRC2 conf = confirmation of agonists of SRC-2 recruitment by human PPARgamma; hit rate 52% among 790; biochemical SRC-2 recruitment by PPARgamma; activation, % at 8 µM; shares compounds with PPARg SRC-3 ag
PPARg SRC1 ag = confirmation of agonists of SRC-1 recruitment by human PPARgamma. shares compounds with PPARg SRC-3 ag. hit rate 43% among 790. AID 1300. PPARgamma–SRC-1 coactivator recruitment biochemical assay. activation, % at 8 µM; in the data active means activation above about 20%
PPARg SRC3 ag = confirmation of agonists of SRC-3 recruitment by human PPARgamma; shares compounds with PPARg SRC-3 ag; biochemical PPARgamma-SRC-3 coactivator recruitment, agonist mode; activation, % at 8 µM; hit rate 29% among 790; in the data active means activation above about 24%
Numbers stand for hits; - = inactive; . = not tested or not shown; ! = a repeat was not active. Most compounds without a hit are left out; they make up all but 0.9% or so of the library. Unless noted, no stated cut-off is given here; in the data, active means activation above about 22%; inactive means the rest.

SMILES	SRC2 TRFRET art	SRC3 TRFRET art	PPARg SRC-3 ag	PPARg SRC-2 ag	PPARg SRC-1 ag	SRC1 TRFRET art	PPARg SRC2 conf	PPARg SRC1 ag	PPARg SRC3 ag
COC(=O)c1c(Cl)c2n3ccccc3c(C)c(-c3ccccc3)c-2c1C(=O)OC	2016	2198	-	24	-	2328	-	-	-
Cc1ccc(S(=O)(=O)N2CCCN(S(=O)(=O)c3ccc4c(c3)OCCO4)CC2)cc1	-	.	-	-	-	.	.	.	.
COc1ccc2c(c1)nc(SCC(=O)c1ccc(Br)s1)n2C	-	.	-	28	-	.	39	27	28
S=c1[nH]cnc2sc(-c3ccccc3)cc12	2602	2631	30	52	46	3261	33	22	-
Cc1nc2ccc(NC(=O)CCS(=O)(=O)c3ccccc3)cc2s1	-	-	-	-	-	-	.	.	.
O=c1c2cn[nH]c2nc(SCc2ccccc2F)n1-c1ccc(Br)cc1	-	-	-	-	-	-	.	.	.
CC(=O)CSc1nc(-c2cccs2)c(C#N)c(=O)[nH]1	2150	2268	-	26	-	2767	31	20	-
Cc1ccc(S(=O)(=O)Nc2cnn(-c3ccccc3)c(=O)c2Cl)cc1	2289	2439	28	39	34	3010	47	35	28
S=c1[nH]nc(-c2cccc(Br)c2)o1	4187	.	150.2	108.0	93.8	.	68.1	48.1	47.9
NC1=Nc2cccc3cccc1c23	-	-	-	-	-	-	.	.	.
CNC(=S)/N=C/NOCc1c(Cl)cccc1Cl	-	-	-	-	-	-	.	.	.
COc1cc(C(=O)NCCC(C)C)ccc1OCc1ccc(Cl)cc1Cl	-	-	46.5	-	48.0	-	-	45.4	38.1
CCn1c(=O)c(=O)[nH]c2cc(C(=O)Nc3ccc(S(=O)(=O)N4CCCC4)cc3)ccc21	-	.	26	-	-	.	-	-	-
Cc1[nH]c(=S)c(C#N)c2c1CCCC2	-	-	-	-	-	-	.	.	.
O=C(C1=C(O)C(=O)N(Cc2ccco2)C1c1cccnc1)c1cc2ccccc2o1 (configuration not stated)	2097	.	50	34	33	.	-	-	-
Cc1cc2cc3c(cc2nc1SCc1ccc(C(=O)O)cc1)OCCO3	-	-	-	-	-	-	.	.	.
O=C(CSc1nnc(C2COc3ccccc3O2)o1)N1CCN(c2ccccc2)CC1 (configuration not stated)	-	-	-	-	-	-	.	.	.
Cc1cc(Cl)ccc1OCC(=O)NCCCN1CCOCC1	-	.	-	-	-	.	.	.	.
CCn1c2ccccc2c2cc(NC(=O)c3cc(OC)c(OC)c(OC)c3)ccc21	-	.	-	-	-	.	.	.	.
COc1cc(/C=C(\C#N)C(=O)Nc2cccc3ncccc23)cc(OC)c1OC	-	-	24	-	-	-	-	-	-
Cn1c(C(=O)N2CCN(Cc3ccc4c(c3)OCO4)CC2)cc2c(=O)n(C)c3ccccc3c21	-	.	-	-	-	.	.	.	.
Cc1ccc(Sc2c(O)c3ccccc3n(C)c2=O)cc1	2048	2226	-	26	24	-	22	-	-
N#Cc1cc(C(=O)c2cc(Br)ccc2O)cn(Cc2ccccc2)c1=O	-	-	-	-	31	-	27	23	-
Cc1sc(NC(=S)Nc2ccc(F)cc2)c(C(N)=O)c1C	-	-	-	-	25.2	-	26.5	-	-
CC(C)c1c(C#N)c(N)nc(SCC(=O)c2cc3ccccc3oc2=O)c1C#N	-	-	-	-	-	-	.	.	.
SMILES	SRC2 TRFRET art	SRC3 TRFRET art	PPARg SRC-3 ag	PPARg SRC-2 ag	PPARg SRC-1 ag	SRC1 TRFRET art	PPARg SRC2 conf	PPARg SRC1 ag	PPARg SRC3 ag
CCOc1cc(CNc2ccc(N(C)C)cc2)cc(Br)c1OCC(=O)NC(C)(C)C	3290	.	127.8	123.4	55.4	.	-	-	-
COC(=O)c1cc(NC(=O)c2ccccc2F)cc(C(=O)OC)c1	-	-	-	-	-	-	.	.	.
CCN(CC)c1ccc2cc(-c3nc4ccccc4n3C)c(=O)oc2c1	-	.	-	-	-	.	.	.	.
Nc1ccc(-c2nc3ccc(N)cc3[nH]2)cc1	-	-	-	-	31.1	-	-	-	-
Cc1nc2ccc(-c3nc4cc(N)ccc4o3)cc2[nH]1	-	.	-	-	21	.	-	-	-
CCOC(=O)c1c(N)sc(=S)c2c1CCC2	2147	.	34	27	19	.	-	-	-
O=C(Nc1nc(-c2ccc3c(c2)OCCO3)cs1)c1ccc(S(=O)(=O)N2CCCCC2)cc1	-	.	-	-	-	.	.	.	.
COc1ccc(-c2cc(-c3ccccc3)nc(SCC(=O)Nc3ncc(C)s3)c2C#N)cc1	-	-	-	-	-	-	.	.	.
Cc1ccc(NCCNc2ccc(C)cc2)cc1	-	.	-	-	-	.	.	.	.
COc1ccc(OC)c(S(=O)(=O)NC(N)=NCCc2ccccc2)c1	-	-	-	-	-	-	.	.	.
CN(C)c1ccc(N/C=C/C(=O)c2ccc(F)cc2)cc1	-	.	27	-	-	.	-	-	-
C=CCOc1c(Cl)cc(CNc2ccc(N(C)C)cc2)cc1OC	2956	.	120	103	60	.	-	-	-
CCSc1cnn(-c2ccccc2)c(=O)c1SCC	3615	.	123	96	68	.	65	41	47
CCOc1ccccc1NC(=O)c1cc(C(=O)Nc2ccccc2OCC)cc(N2C(=O)CCC2=O)c1	-	-	-	-	-	-	.	.	.
COc1ccccc1/C=C/C1=NC(=C\C=C/c2ccccc2)/C(=O)O1	-	-	41	-	-	-	-	-	-
Nc1ccc2oc(-c3ccc4nc[nH]c4c3)nc2c1	-	.	-	-	-	.	.	.	.
CCn1c(SC(=O)NC2CCCCC2)nnc1-c1cccs1	-	.	29	22	24	.	-	-	-
CC(=O)Nc1ccc(C(=O)Nc2ccc(S(=O)(=O)N3CCCC3)cc2)cc1	-	-	-	-	-	-	.	.	.
